Screening data: PubChem BioAssay, several laboratories
Shown are actives, neighbours in structure and some others; about 27% of the full set was active somewhere.
CYP2C19 inhib: blockers of cytochrome P450 2C19 activity – biochemical, luminescence, ADME assay, primary screen; P33261; CYP2C19 Supersomes, luciferin-H EGE luminescence, 30 min; inhibition, % at 5 µM; hit rate 21% among 96,000; AID 778, 2007;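 active = CYP2C19 inhibition above a set limit at 5 µM in the primary screen, cut at about 50% in these data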
CYP2C9 inhib: blockers of cytochrome P450 2C9 activity – biochemical, luminescence, ADME assay, primary screen | CYP2C9 Supersomes, luciferin-H conversion | inhibition, % at 5 µM | hit rate 20% among 96,000 | AID 777, 2007;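 active = blocking of liver enzyme CYP2C9 beyond about 50% at 5 µM, limit read from the data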
Target sequence (P11712 whole entry, looked up): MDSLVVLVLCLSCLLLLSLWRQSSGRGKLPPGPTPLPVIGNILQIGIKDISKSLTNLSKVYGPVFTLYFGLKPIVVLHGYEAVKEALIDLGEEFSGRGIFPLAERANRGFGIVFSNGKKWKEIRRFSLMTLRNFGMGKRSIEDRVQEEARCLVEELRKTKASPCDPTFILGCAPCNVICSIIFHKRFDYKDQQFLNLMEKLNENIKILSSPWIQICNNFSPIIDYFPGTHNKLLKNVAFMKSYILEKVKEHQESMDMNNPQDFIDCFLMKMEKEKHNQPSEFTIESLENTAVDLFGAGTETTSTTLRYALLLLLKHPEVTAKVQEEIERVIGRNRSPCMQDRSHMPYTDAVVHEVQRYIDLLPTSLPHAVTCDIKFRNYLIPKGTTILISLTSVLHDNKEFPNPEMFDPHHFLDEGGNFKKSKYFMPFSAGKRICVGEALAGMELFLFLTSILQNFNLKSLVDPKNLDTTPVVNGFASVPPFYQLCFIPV
CYP2C19 act: human CYP2C19 activators, primary screen, biochemical, luminescence | Cytochrome P450 2C19 (Homo sapiens), P33261 | recombinant CYP2C19, luciferin-H EGE luminescence; hits give high values; 0 = fully inhibited enzyme, 1 = untreated enzyme | activation factor at 5 µM | 96,000 tested, under 10 active | AID 1025, 2008;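 active = activation factor of at least 2 at 5 µM in the primary screen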
sEH inh: soluble epoxide hydrolase inhibitors, primary screen, biochemical, human sEH; recombinant human sEH enzymatic activity assay; inhibition, % at 2 µM; hit rate 0.34% among 91,000; AID 707, 2007; Bifunctional epoxide hydrolase 2 (Homo sapiens), P34913; in the data active = inhibition above about 80%
sEH act: soluble epoxide hydrolase activators, primary screen, biochemical, human sEH; Bifunctional epoxide hydrolase 2 (Homo sapiens), P34913; purified human sEH enzymatic activity, activator screen; activation, % at 2 µM; hit rate 0.04% among 91,000; AID 717, 2007; in the data active = activation above about 37%
CYP2C9 activ: human CYP2C9 activators, primary screen, biochemical, luminescence. Cytochrome P450 2C9 (Homo sapiens), P11712. recombinant CYP2C9, luciferin-H conversion; hits give high values; factor 1 = untreated enzyme, 0 = blocked. activation factor at 5 µM. hit rate 1.4% among 96,000. AID 1024, 2008;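 active = activation factor of 2 or more for CYP2C9 at a 5 µM dose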
Numbers stand for hits.

What do the screens show for `COc1cccc(-c2nc(CS(=O)(=O)CC(=O)N3CCc4ccccc4C3)c(C)o2)c1`?
CYP2C19 inhib: inactive; CYP2C9 inhib: inactive; CYP2C19 act: inactive; CYP2C9 activ: inactive

What do the screens show for `COc1ccc(NC(=O)C2CCCN(S(=O)(=O)c3ccc4c(c3)oc(=O)n4C)C2)cc1OC` (stereo unspecified)?
CYP2C19 inhib: 54.8; CYP2C9 inhib: inactive; CYP2C19 act: inactive; sEH inh: inactive; sEH act: inactive; CYP2C9 activ: inactive

What do the screens show for `CCOc1cc(S(=O)(=O)N(CC)CC)c(OCC)cc1-n1cnnn1`?
CYP2C19 inhib: inactive; CYP2C9 inhib: inactive; CYP2C19 act: inactive; sEH inh: inactive; sEH act: inactive; CYP2C9 activ: inactive

How did CCC1CCCCN1C(=O)CSc1nnc(-c2cccc(Cl)c2)o1 (stereo unspecified) do in these assays?
CYP2C19 inhib: 98; CYP2C9 inhib: inactive; CYP2C19 act: inactive; CYP2C9 activ: 2.3

What do the screens show for `COc1ccccc1C(=O)Nc1ccccc1N1CCOCC1`?
CYP2C19 inhib: inactive; CYP2C9 inhib: inactive; CYP2C19 act: inactive; sEH inh: inactive; sEH act: inactive; CYP2C9 activ: inactive

What do the screens show for `C=CCN1C(=O)C(O)=C(C(C)=O)C1c1ccccc1F` (stereo unspecified)?
CYP2C19 inhib: inactive; CYP2C9 inhib: inactive; CYP2C19 act: inactive; CYP2C9 activ: inactive

What do the screens show for `COc1cccc(/C=N/n2cncn2)c1OCC#N`?
CYP2C19 inhib: 78; CYP2C9 inhib: inactive; CYP2C19 act: inactive; CYP2C9 activ: inactive

How did CCn1cc(C(=O)NCc2cccc(F)c2)c(=O)c2cc(F)c(N3CCN(C(=O)c4ccco4)CC3)cc21 do in these assays?
CYP2C19 inhib: inactive; CYP2C9 inhib: 83.9; CYP2C19 act: inactive; sEH inh: inactive; sEH act: inactive; CYP2C9 activ: inactive

How did Cc1ccc(S(=O)(=O)N(C)CC(=O)Nc2ccccc2)cc1 do in these assays?
CYP2C19 inhib: 63; CYP2C9 inhib: inactive; CYP2C19 act: inactive; sEH inh: inactive; sEH act: inactive; CYP2C9 activ: inactive

Results for COc1ccc(Nc2nc(-c3sc(N)nc3C)cs2)cc1 ?
CYP2C19 inhib: 78; CYP2C9 inhib: 80; CYP2C19 act: inactive; sEH inh: inactive; sEH act: inactive; CYP2C9 activ: inactive

Results for Cc1ccc(Nc2nc(N)nc(CN3CCN(C(=O)c4ccco4)CC3)n2)cc1Cl ?
CYP2C19 inhib: 78; CYP2C9 inhib: 85; CYP2C19 act: inactive; sEH inh: inactive; sEH act: inactive; CYP2C9 activ: inactive

What do the screens show for `C=CCN1C(=O)C2(C(C#N)=C(N)Oc3n[nH]c(CCC)c32)c2ccccc21` (stereo unspecified)?
CYP2C19 inhib: inactive; CYP2C9 inhib: inactive; CYP2C19 act: inactive; sEH inh: inactive; sEH act: inactive; CYP2C9 activ: inactive

Results for CCN(CC)C(=O)c1ccc(NS(=O)(=O)c2ccccc2)cc1 ?
CYP2C19 inhib: 82; CYP2C9 inhib: 77; CYP2C19 act: inactive; sEH inh: inactive; sEH act: inactive; CYP2C9 activ: inactive

How did O=C1C(=O)N(CCOCCO)C(c2ccccn2)/C1=C(\O)c1ccccc1 (stereo unspecified) do in these assays?
CYP2C19 inhib: inactive; CYP2C9 inhib: inactive; CYP2C19 act: inactive; sEH inh: inactive; sEH act: inactive; CYP2C9 activ: inactive

What do the screens show for `Cc1ccc(C(=O)CC(=O)c2cc(Cl)ccc2O)cc1`?
CYP2C19 inhib: inactive; CYP2C9 inhib: inactive; CYP2C19 act: inactive; sEH inh: inactive; sEH act: inactive; CYP2C9 activ: inactive

What do the screens show for `O=C(N/N=C\c1cn(-c2ccccc2)nc1-c1ccccc1)c1ccc(Br)o1`?
CYP2C19 inhib: inactive; CYP2C9 inhib: 57; CYP2C19 act: inactive; sEH inh: inactive; sEH act: inactive; CYP2C9 activ: inactive

How did O=c1[nH]c2cc3c(cc2cc1CN(CCO)S(=O)(=O)c1ccccc1Cl)OCCO3 do in these assays?
CYP2C19 inhib: inactive; CYP2C9 inhib: 77.0; CYP2C19 act: inactive; sEH inh: inactive; sEH act: inactive; CYP2C9 activ: inactive

What do the screens show for `CNC(=O)c1c(C)nc(SCC(=O)NCc2ccc(OC)cc2)c(C#N)c1-c1ccco1`?
CYP2C19 inhib: inactive; CYP2C9 inhib: inactive; CYP2C19 act: inactive; sEH inh: inactive; sEH act: inactive; CYP2C9 activ: inactive

Results for CCCCn1c(SCC(=O)NC(C)CC)nc2ccc(N3CCOCC3)cc2c1=O (stereo unspecified) ?
CYP2C19 inhib: inactive; CYP2C9 inhib: 60.3; CYP2C19 act: inactive; sEH inh: inactive; sEH act: inactive; CYP2C9 activ: inactive

What do the screens show for `CC(=O)N1CCC2(CC1)C(C#N)=C(N)Oc1n[nH]c(C)c12`?
CYP2C19 inhib: inactive; CYP2C9 inhib: inactive; CYP2C19 act: inactive; CYP2C9 activ: inactive

Results for CCOC(=O)c1cc2sccc2n1CC(=O)c1ccc2c(c1)OCCO2 ?
CYP2C19 inhib: 92.9; CYP2C9 inhib: 95.8; CYP2C19 act: inactive; sEH inh: inactive; sEH act: inactive; CYP2C9 activ: inactive

What do the screens show for `O=C(c1ccc(COc2c(F)c(F)c(F)c(F)c2F)o1)N1CCN(Cc2ccc3c(c2)OCO3)CC1`?
sEH inh: inactive; sEH act: inactive

Results for CCC(C)N(C(=O)CSc1nc(-c2ccccc2)cs1)C1CCS(=O)(=O)C1 (stereo unspecified) ?
CYP2C19 inhib: inactive; CYP2C9 inhib: inactive; CYP2C19 act: inactive; sEH inh: inactive; sEH act: inactive; CYP2C9 activ: 2.5

How did COc1ccc(/C=C/C(=O)N(C(C)C)C(C)C)cc1Br do in these assays?
CYP2C19 inhib: 60.0; CYP2C9 inhib: inactive; CYP2C19 act: inactive; sEH inh: inactive; sEH act: inactive; CYP2C9 activ: inactive

Results for CCOC(=O)CN1C(=O)C(C)(C)Oc2ccc(C(=O)Nc3ccccc3OC)cc21 ?
CYP2C19 inhib: 82; CYP2C9 inhib: inactive; CYP2C19 act: inactive; sEH inh: inactive; sEH act: inactive; CYP2C9 activ: inactive

What do the screens show for `CCC(CC)c1nnc(NC(=O)c2ccc(N3CCCC3=O)cc2)s1`?
CYP2C19 inhib: inactive; CYP2C9 inhib: inactive; CYP2C19 act: inactive; sEH inh: inactive; sEH act: inactive; CYP2C9 activ: inactive

What do the screens show for `CC(C)NC(=O)c1onc(CSc2ccccc2)c1C(=O)O`?
CYP2C19 inhib: inactive; CYP2C9 inhib: inactive; CYP2C19 act: inactive; sEH inh: inactive; sEH act: inactive; CYP2C9 activ: inactive

Results for Clc1ccccc1Cn1nnc2c(N3CCCC3)ncnc21 ?
CYP2C19 inhib: 99; CYP2C9 inhib: inactive; CYP2C19 act: inactive; sEH inh: inactive; sEH act: inactive; CYP2C9 activ: 2.2

What do the screens show for `O=C(c1cc(-c2ccncc2)nc2ccccc12)N1CCN(c2ccc(N3CCOCC3)nn2)CC1`?
CYP2C19 inhib: inactive; CYP2C9 inhib: 68; CYP2C19 act: inactive; sEH inh: inactive; sEH act: inactive; CYP2C9 activ: inactive

Results for Cc1ccc(CN2CCN(CC(=O)NC(C)CCc3ccccc3)C2=O)cc1 (stereo unspecified) ?
CYP2C19 inhib: 58; CYP2C9 inhib: 67; CYP2C19 act: inactive; sEH inh: inactive; sEH act: inactive; CYP2C9 activ: inactive
